Screens from PubChem BioAssay.
A selection: hits, their analogues and other compounds. The true share with any hit is near 21%.
NS1 inh: influenza NS1 inhibition | Potency, µM (doses to about 46.1 µM), without a hit: at the top dose activity, positive = more growth | 270,000 compounds, 0.4% hits | AID 2326; calls by dose curve; also: potency is read from the fitted curve at half-maximal effect; actives are rising curves; nearly all actives have a fitted effect of over 50% in size
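OD600 was taken as the measure of yeast growth restored by compound in an NS1-expressing S. cerevisiae strain. Cells had been washed out of glucose medium and diluted 1:100 into galactose -URA medium, pH 6.0.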
FBPA Giardia inh: Giardia lamblia aldolase inhibition. 290,000 compounds, 0.71% hits. A8B2U2. purified Giardia FBPA. Potency, µM (top dose mostly 59.6 µM), without a hit: at the top dose activity, negative = inhibition, usual class: inhibitors; also: potency is read from the fitted curve at half-maximal effect; % is scaled to controls: 0 for no effect and ±100 for the full control effect; nearly all actives have a fitted effect of over 55% in size
Target sequence (A8B2U2 whole entry, looked up): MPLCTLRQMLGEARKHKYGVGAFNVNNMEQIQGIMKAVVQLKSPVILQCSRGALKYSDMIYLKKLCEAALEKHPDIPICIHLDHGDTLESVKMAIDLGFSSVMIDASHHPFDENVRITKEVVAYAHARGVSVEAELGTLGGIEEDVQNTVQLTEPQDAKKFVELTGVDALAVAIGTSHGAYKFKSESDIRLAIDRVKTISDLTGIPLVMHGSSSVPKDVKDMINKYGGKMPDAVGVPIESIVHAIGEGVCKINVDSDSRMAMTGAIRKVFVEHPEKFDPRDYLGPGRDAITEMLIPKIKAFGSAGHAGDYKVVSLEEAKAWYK
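40 nM FBPA preincubated 10 min at RT with compound (up to 57.5 uM final), then substrate plus GAPDH/TPI/NAD/arsenate coupling and diaphorase/resazurin added. Fluorescence read after 20 min at RT, 525/598 nm.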
Pf growth 48h: inhibits P. falciparum growth in the first generation, 48 h | P. falciparum luciferase growth in erythrocytes, 48 h | Potency, µM (doses to about 28.7 µM), inactives show top-dose activity change, negative = inhibition, actives largely listed as inhibitors | 310,000 compounds, 5.9% hits | AID 504832; also: potency is read from the fitted curve at half-maximal effect; % is scaled to controls: 0 for no effect and ±100 for the full control effect
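Parasite viability was followed by luminescence of a genomically integrated firefly luciferase. Cultures held 0.1% parasitemia at 2% hematocrit (final), incubated under 5% CO2 at 37 C.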
Shiga toxin inh: blocks Shiga toxin action in Vero cells; Vero cells, Shiga toxin protein synthesis inhibition reporter; inhibition, % at 38.7 µM; 290,000 compounds, 9.2% hits; AID 2315; in the data active = inhibition mostly above about 28%, no sharp cut-off; inactive = mostly below about 43%; also: 0% is about no effect
Cycloheximide cs: affects cycloheximide protein synthesis inhibition readout, counter-screen; max response, %; cell reporter, cycloheximide protein synthesis inhibition counterscreen; 300,000 compounds, 12% hits; in the data active = max response mostly above about 13%, no sharp cut-off; inactive = mostly below about 14%; also: read at 38.3 µM for the half of the compounds with a filed dose; 0% is about no effect
Pf growth 96h: P. falciparum growth inhibition at 96 hour, primary screen for plastid delayed-death inhibitors. P. falciparum luciferase reporter growth, 96 h. Potency, µM (top dose mostly 28.7 µM), inactives show at the top dose activity change, negative = inhibition, most hits filed as inhibitors. 320,000 compounds, 6.9% hits. AID 504834; also: potency is read from the fitted curve at half-maximal effect; % is scaled to controls: 0 for no effect and ±100 for the full control effect
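P. falciparum expressing integrated firefly luciferase, in erythrocytes at 2% hematocrit, 0.05% parasitemia, incubated with compounds 96 h at 37 C, 5% CO2. Growth inhibition read as loss of luminescence; two-generation exposure targets delayed-death apicoplast inhibitors.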
* hit, by the source's call; [ ] = remark or other dose. Unless noted, calls follow the shape of the dose curve; as a rule, active = well fitted curve in the direction sought with a large enough effect; inconclusive = small, poorly fitted or top-dose-only effect, or another doubt; inactive = no such curve, though single readings can be large; an effect the other way counts as inactive or inconclusive.

What do the screens show for `O=C(Cn1c(=O)cnc2ccccc21)Nc1cccc(S(=O)(=O)N2CCOCC2)c1`?
Pf growth 48h: -21.4%; Pf growth 96h: inconclusive

How did CCOc1cc(/C=C/C(=O)c2ccc(OC)c(CN3CCOCC3)c2)cc(Br)c1O do in these assays?
NS1 inh: 5.9%; FBPA Giardia inh: inconclusive; Pf growth 48h: 13.1µM*; Shiga toxin inh: 1.1; Cycloheximide cs: -5.8; Pf growth 96h: 9.28µM*

How did CC12CC3OS(=O)OC3CC3C4C(C(OCc5ccccc5)C31)C42 (stereo unspecified) do in these assays?
FBPA Giardia inh: -0.7%[12.9 µM]

Results for CN(C)CCOC(=O)c1ccc(COc2ccccc2Br)o1 ?
NS1 inh: -7.0%; FBPA Giardia inh: -3.0%; Pf growth 48h: -22.7%[0.00184 µM]; Shiga toxin inh: 2.1; Cycloheximide cs: -5.9; Pf growth 96h: 29.3%

What do the screens show for `CSc1ccccc1OCc1cc(C(=O)NCCCn2nc(C)cc2C)no1`?
NS1 inh: -30.4%; FBPA Giardia inh: 2.5%; Pf growth 48h: -51.1%; Shiga toxin inh: 30.2; Cycloheximide cs: 4.3; Pf growth 96h: inconclusive

Results for CCOc1cc(-c2sc(Nc3ccccc3)n[n+]2-c2ccc(F)cc2)ccc1OC ?
NS1 inh: 7.7%; FBPA Giardia inh: -24.8%; Pf growth 48h: 34.8%; Shiga toxin inh: -3.4; Cycloheximide cs: 0.4; Pf growth 96h: inconclusive

Results for CC(C)(C)c1csc(NC(=O)c2ccc(Br)o2)n1 ?
NS1 inh: -58.3%; Pf growth 48h: 5.6%; Shiga toxin inh: 98.7*; Cycloheximide cs: 47.3*; Pf growth 96h: -20.4%

Results for C#CCn1cc(Cl)cc(C(=O)Nc2ccccc2)c1=O ?
NS1 inh: -6.7%; FBPA Giardia inh: 4.1%; Pf growth 48h: 25.1%; Shiga toxin inh: 2.5; Cycloheximide cs: 17.3*; Pf growth 96h: 0.0%

Results for O=C(Nc1nc(=O)c2ccccc2s1)c1ccccc1 ?
NS1 inh: 8.0%; FBPA Giardia inh: inconclusive; Pf growth 48h: 15.9%; Shiga toxin inh: 94.8*; Cycloheximide cs: 46.3*; Pf growth 96h: -0.5%[5.75 µM]

How did CC(=O)Nc1ccc(NC(=O)C2CCN(c3ccc(C(F)(F)F)cn3)CC2)cc1 do in these assays?
NS1 inh: 6.9%; FBPA Giardia inh: -0.1%; Pf growth 48h: -6.9%; Shiga toxin inh: -23.1; Cycloheximide cs: 5.8; Pf growth 96h: 26.0%

How did O=C(c1ccc(S(=O)(=O)N2CCCCC2)cc1)N1CCCc2ccccc21 do in these assays?
NS1 inh: -49.9%; FBPA Giardia inh: 4.7%; Pf growth 48h: inconclusive; Shiga toxin inh: -5.7; Cycloheximide cs: -2.0; Pf growth 96h: 13.1µM*

How did O=[N+]([O-])c1ccccc1/C=N/OCc1ccccc1 do in these assays?
NS1 inh: -22.8%; FBPA Giardia inh: -1.5%; Pf growth 48h: 105.8%; Shiga toxin inh: 104.4*; Cycloheximide cs: 30.8*; Pf growth 96h: 107.7%

How did Cc1ccc(C(=O)Nc2nc3ccc(S(C)(=O)=O)cc3s2)cc1C do in these assays?
NS1 inh: 9.8%; FBPA Giardia inh: 6.0%; Shiga toxin inh: -5.5; Cycloheximide cs: -2.2; Pf growth 96h: 31.6%

How did O=C(O)c1ccc(NC(=O)c2cccc(N3C(=O)C4C5CCC(C5)C4C3=O)c2)cc1 (stereo unspecified) do in these assays?
NS1 inh: 8.4%; FBPA Giardia inh: 3.8%; Pf growth 48h: 1.3%; Shiga toxin inh: -2.7; Cycloheximide cs: -2.9; Pf growth 96h: inconclusive

What do the screens show for `O=C(OCC(=O)N1CCN(C(=O)c2ccco2)CC1)c1ccccc1O`?
NS1 inh: -0.5%; FBPA Giardia inh: -1.5%; Shiga toxin inh: 32.5*; Cycloheximide cs: 20.5; Pf growth 96h: -5.4%

Results for CNC(=S)Nc1cccc(-c2cnc3ccccc3n2)c1 ?
NS1 inh: -2.6%; FBPA Giardia inh: -11.1%; Pf growth 48h: 81.4%; Shiga toxin inh: 57.9*; Cycloheximide cs: 26.1*; Pf growth 96h: 97.0%

How did N#CC1=C2SCCN2C(=O)C(C#N)C12CCCCC2 (stereo unspecified) do in these assays?
NS1 inh: -14.6%; FBPA Giardia inh: -6.8%; Pf growth 48h: -7.8%; Shiga toxin inh: -11.7; Cycloheximide cs: 3.6; Pf growth 96h: 2.08µM*

Results for C/C(=N/NC(=O)c1ccc(C)nc1)c1ccc2c(c1)CCCC2 ?
FBPA Giardia inh: -18.1%; Pf growth 48h: -3.7%; Shiga toxin inh: 15.7; Cycloheximide cs: 1.7; Pf growth 96h: -10.5%

Results for NC(=O)C1CCN(C(=O)CCNS(=O)(=O)c2ccccc2F)CC1 ?
Pf growth 48h: -9.9%; Pf growth 96h: -18.1%

How did Cc1ccc(N(C(=O)CNC(=O)c2cccs2)C(C(=O)NC2CCCC2)c2ccncc2)cc1 (stereo unspecified) do in these assays?
NS1 inh: -1.4%; Pf growth 48h: -18.3%; Shiga toxin inh: 10.8; Cycloheximide cs: 2.9; Pf growth 96h: inconclusive

What do the screens show for `Cc1cc(C(=O)COC(=O)c2ccc(O)cc2)c(C)n1CC1COc2ccccc2O1` (stereo unspecified)?
NS1 inh: 17.3%; FBPA Giardia inh: 0.6%; Pf growth 48h: inconclusive; Shiga toxin inh: 12.3; Cycloheximide cs: -0.1; Pf growth 96h: 13.1µM*

What do the screens show for `Cc1cccc(CC(C)NC(=O)c2cc(COc3ccc(C)c(C)c3)on2)n1` (stereo unspecified)?
NS1 inh: -49.8%; FBPA Giardia inh: -0.8%; Pf growth 48h: inconclusive; Shiga toxin inh: 97.8*; Cycloheximide cs: 77.1*; Pf growth 96h: 1.5%

How did COc1ccc(-c2ccc(/C=N/NC(=O)Cc3nnc(N)s3)o2)cc1Cl do in these assays?
NS1 inh: 11.1%; FBPA Giardia inh: -15.0%; Pf growth 48h: inconclusive; Shiga toxin inh: -0.5; Cycloheximide cs: 1.6; Pf growth 96h: 2.4%

How did N#C/C(=C\c1ccc2c(c1)OCCO2)C(=O)Nc1nccs1 do in these assays?
NS1 inh: -20.5%; FBPA Giardia inh: 10.5%; Pf growth 48h: 0.0%; Shiga toxin inh: 93.6*; Cycloheximide cs: 27.5; Pf growth 96h: 5.3%

Results for COc1ccc(S(=O)(=O)NCC(c2ccco2)N2CCc3ccccc32)cc1 (stereo unspecified) ?
Pf growth 48h: 9.28µM*; Pf growth 96h: inconclusive

Results for O=C(Nc1ccc(Cl)cc1)c1cccc(N2C(=O)C3C4CCC(C4)C3C2=O)c1 (stereo unspecified) ?
NS1 inh: -2.7%; FBPA Giardia inh: -7.0%; Pf growth 48h: inconclusive; Shiga toxin inh: 52.4*; Cycloheximide cs: 22.5*; Pf growth 96h: inconclusive

Results for Cc1cc(C)cc(NC(=O)Cn2c(SCc3cc(C)ccc3C)nc3ccncc32)c1 ?
NS1 inh: 2.0%; FBPA Giardia inh: 1.5%; Pf growth 48h: 2.9%; Shiga toxin inh: 89.2*; Cycloheximide cs: 75.6*; Pf growth 96h: 111.8%

How did Cc1ccn2cc(CSc3ccccc3)nc2c1 do in these assays?
NS1 inh: -21.6%; FBPA Giardia inh: -11.3%; Pf growth 48h: 175.0%; Shiga toxin inh: 111.2*; Cycloheximide cs: 47.1*
